Data taken from PubChem BioAssay (NCI).
Several values for one entry are separate records, joined by “and”; a condition that tells them apart may be missing. Equal values may be shown once. This is part of a sample that, as a whole, favours compounds with a hit. Of some 83,000 tested, about 20% had one in any assay.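 Treatment: one concentration, 48 hours, 96-well format. Scoring: percent growth, with anything below 10 considered active.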 Activity calls are given as the source filed them.

System: UACC-62 melanoma
Test: NCI-60 one-dose screen, 48 h (100 = growth as untreated, 0 = no growth, -100 = all killed)
Details: 10 µM unless noted

SMILES	growth
COc1ccccc1[As]=[As]c1ccccc1OC (stereo unspecified)	-84.6% (active)
O=S(=O)(F)c1ccc(Cl)cc1	103% (inactive)
C/C1=C\[C@H](C)C[C@H](C)OC(=O)C[C@H](c2ccc(O)cc2)NC(=O)[C@@H](Cc2c(Br)[nH]c3ccccc23)N(C)C(=O)[C@H](C)NC(=O)[C@@H](C)C1	-1.83% (active)
[Cl][Hg][c]1ccc2ccccc2c1	-43% (active)
COc1cc(/C=C(/C)[N+](=O)[O-])ccc1O	55.4% (inactive) and -53.8% (active)
O=[N+]([O-])c1cc[n+]([O-])c2ccccc12	-85.2% (active)
[O-][n+]1ccccc1S	13.6% (inactive)
NNc1ccccc1	40.4% (inactive)
O=C1CCC(=O)N1SC(Cl)(Cl)Cl	106% (inactive)
Cc1cc([N+](=O)[O-])c2ccccc2[n+]1[O-]	-55.5% (active) and -86.3% (active)
CC/C(=C/c1ccc(OC)cc1)[N+](=O)[O-]	-60.8% (active)
COc1cc(/C=C\[N+](=O)[O-])ccc1O	61.1% (inactive) and 80.2% (inactive)
Oc1c(I)cc(I)cc1I	102% (inactive)
COC(=O)C1C(O)C(C)C(O)C(C)/C=C\C=C(C)C(=O)Nc2c(C)c(OC(C)=O)c3c(c2O)C(=O)C(C)=C2OCOC(=C23)C(C)=CC(C)(O)C(O)C(C)C1O (stereo unspecified)	97.4% (inactive)
COC1CC2C=C(C)/C=C/C=C/C(=O)NC(c3ccccc3)C/C=C/CCC(O)CC(=O)C2=C1O (stereo unspecified)	-89.3% (active)
C=C1C(=O)O[C@@H]2C[C@@H](C)[C@@H]3C=CC(=O)[C@@]3(C)[C@@H](O)[C@H]12	-61.4% (active)
CC12OOC(c3ccccc31)c1c2ccc2ccccc12 (stereo unspecified)	59.6% (inactive)
Cn1c(O)c(N=O)c(=O)n(C)c1=O	99.7% (inactive) and 93.3% (inactive)
CC(C)C1(NC(=O)C2CC3c4cccc5[nH]cc(c45)CC3N(C)C2)OC2(O)C3CCCN3C(=O)C(Cc3ccccc3)N2C1=O (stereo unspecified)	86.4% (inactive)
C#CC1(O)CCC(C(C)(C)C)CC1 (stereo unspecified)	104% (inactive)
O=[N+]([O-])/C=C/c1ccc(Cl)cc1[N+](=O)[O-]	73.7% (inactive)
COC(C(=O)C(O)C(C)O)C1Cc2cc3cc(OC4CC(OC(C)=O)C(OC5CC(O)C(OC)C(C)O5)C(C)O4)cc(O)c3c(O)c2C(=O)C1OC1CC(OC2CC(OC3CC(C)(O)C(OC(=O)C(C)C)C(C)O3)C(O)C(C)O2)C(O)C(C)O1 (stereo unspecified)	-97% (active)
COC12c3c(C)cc(O)c4c(=O)occ(c34)C(=O)C1C13COC(=O)c4c(O)cc(C)c(c41)C(=O)C2C3OC(C)=O (stereo unspecified)	97.5% (inactive)
[Cl][Sn]([c]1ccccc1)([c]1ccccc1)[c]1ccccc1	-75.4% (active)
C=NCC#N	107% (inactive) and 104% (inactive)
CC(=O)[O][Hg][c]1c(C)c(C)cc(C)c1C	-26.1% (active)
[Cl][Hg][c]1ccc(Cl)s1	51.3% (inactive)
COc1ccc(/C=C(\C)[N+](=O)[O-])cc1OC	32.7% (inactive)

System: LOX IMVI melanoma
Test: as above
Details: 10 µM

SMILES	growth
COc1ccccc1[As]=[As]c1ccccc1OC (stereo unspecified)	-97.3% (active)
O=S(=O)(F)c1ccc(Cl)cc1	96.7% (inactive)
C/C1=C\[C@H](C)C[C@H](C)OC(=O)C[C@H](c2ccc(O)cc2)NC(=O)[C@@H](Cc2c(Br)[nH]c3ccccc23)N(C)C(=O)[C@H](C)NC(=O)[C@@H](C)C1	-32.7% (active)
CC1CCC2(OC1)OC1C(O)C3C4CCC5CC(OC6OC(CO)C(OC7OC(CO)C(O)C(OC8OCC(O)C(O)C8O)C7OC7OC(CO)C(O)C(OC8OC(CO)C(O)C(O)C8O)C7O)C(O)C6O)C(O)CC5(C)C4CCC3(C)C1C2C (stereo unspecified)	-69.8% (active)
[Cl][Hg][c]1ccc2ccccc2c1	-100% (active)
COc1cc(/C=C(/C)[N+](=O)[O-])ccc1O	-25.7% (active) and -73.2% (active)
O=[N+]([O-])c1cc[n+]([O-])c2ccccc12	-73.7% (active)
[O-][n+]1ccccc1S	1.84% (active)
NNc1ccccc1	65.3% (inactive)
O=C1CCC(=O)N1SC(Cl)(Cl)Cl	108% (inactive)
Cc1cc([N+](=O)[O-])c2ccccc2[n+]1[O-]	7.14% (active) and -48.7% (active)
CC/C(=C/c1ccc(OC)cc1)[N+](=O)[O-]	-92.5% (active)
COc1cc(/C=C\[N+](=O)[O-])ccc1O	-66.1% (active) and 46.7% (inactive)
COC(=O)C1C(O)C(C)C(O)C(C)/C=C\C=C(C)C(=O)Nc2c(C)c(OC(C)=O)c3c(c2O)C(=O)C(C)=C2OCOC(=C23)C(C)=CC(C)(O)C(O)C(C)C1O (stereo unspecified)	78.7% (inactive)
COC1CC2C=C(C)/C=C/C=C/C(=O)NC(c3ccccc3)C/C=C/CCC(O)CC(=O)C2=C1O (stereo unspecified)	-91.6% (active)
C=C1C(=O)O[C@@H]2C[C@@H](C)[C@@H]3C=CC(=O)[C@@]3(C)[C@@H](O)[C@H]12	-97% (active)
CC12OOC(c3ccccc31)c1c2ccc2ccccc12 (stereo unspecified)	-91.2% (active)
Cn1c(O)c(N=O)c(=O)n(C)c1=O	91.4% (inactive) and 94.4% (inactive)
CC(C)C1(NC(=O)C2CC3c4cccc5[nH]cc(c45)CC3N(C)C2)OC2(O)C3CCCN3C(=O)C(Cc3ccccc3)N2C1=O (stereo unspecified)	91% (inactive)
C#CC1(O)CCC(C(C)(C)C)CC1 (stereo unspecified)	110% (inactive)
O=[N+]([O-])/C=C/c1ccc(Cl)cc1[N+](=O)[O-]	-94.1% (active)
COC(C(=O)C(O)C(C)O)C1Cc2cc3cc(OC4CC(OC(C)=O)C(OC5CC(O)C(OC)C(C)O5)C(C)O4)cc(O)c3c(O)c2C(=O)C1OC1CC(OC2CC(OC3CC(C)(O)C(OC(=O)C(C)C)C(C)O3)C(O)C(C)O2)C(O)C(C)O1 (stereo unspecified)	1.99% (active)
COC12c3c(C)cc(O)c4c(=O)occ(c34)C(=O)C1C13COC(=O)c4c(O)cc(C)c(c41)C(=O)C2C3OC(C)=O (stereo unspecified)	104% (inactive)
[Cl][Sn]([c]1ccccc1)([c]1ccccc1)[c]1ccccc1	-76.1% (active)
C=NCC#N	102% (inactive) and 111% (inactive)
CC(=O)[O][Hg][c]1c(C)c(C)cc(C)c1C	-95.3% (active)
[Cl][Hg][c]1ccc(Cl)s1	-70.9% (active)
COc1ccc(/C=C(\C)[N+](=O)[O-])cc1OC	-58.7% (active)
